# Measurements as given in PubChem BioAssay AID651784 (National Center for Advancing Translational Sciences (NCATS), 2012).
# Records with an inconclusive call do not appear. Calls of active or inactive are those of the source. The call rests on the fitted dose curve; in most records, active means well fitted inhibition curve with a large enough effect; inconclusive means small, poorly fitted or top-dose-only effect; inactive means no such curve, though single readings can be large or run the other way.
# Assay: Acumen qHTS Assay for Inhibitors of the mTORC1 Signaling Pathway in MEF (Tsc2-/-, p53-/-) Cells: Hit Validation;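 further: phospho-rpS6 Ser235/236 immunofluorescence normalized to propidium iodide cell count; nearly all actives have a fitted effect of over 65% in size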;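 on activity change, negative = inhibition: cells exposed to compound for 24 hours; plate controls were DMSO for no effect and 7.5 nM rapamycin control for full effect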
# Conditions: Acumen imaging; activity change, negative = inhibition: at 37.3 µM (top of the series)
# Potency means the concentration at half of the fitted maximal effect.
SMILES,Potency,"activity change, negative = inhibition"
CCNc1nc2c(c(=O)[nH]c(=O)n2C)n1CC(O)COc1ccc(Cl)cc1Cl (stereo unspecified),0.147 µM (active),
COc1ccc(S(=O)(=O)Nc2ccc3oc4c(c3c2)CCCC4)cc1,,1.17%
COc1ccc(Cl)cc1S(=O)(=O)NCc1ccc2c(c1)CCN2C(=O)c1cccc(C)c1,,-22.6%
COc1ccc(C(=O)Nc2ccc(OCc3cc(=O)n4ccccc4n3)cc2)cc1,,7.16%
CCCCN1C(=O)C(O)(c2c(C)[nH]c3ccccc23)c2cc(Br)ccc21 (stereo unspecified),,-47%
COc1ccc(-c2nc3cc(NC(=O)Cc4ccc(Cl)cc4)ccc3o2)cc1OC,,-60.1%
COc1ccc(CCN2CCC(CNC(=O)c3cnn(-c4cccc(Cl)c4)c3C3CCN(C(=O)OC(C)(C)C)CC3)CC2)cc1,6.56 µM (active),
CCCCn1c(=N)n(CCOc2ccccc2OC)c2ccccc21,4.65 µM (active),
CCn1c(CC2C(=O)N(C)c3ccc(Br)cc32)nc2ccccc2c1=O (stereo unspecified),,-27%
COc1ccc(-c2ccc(CCC(=O)O)n2-c2cc(Cl)ccc2O)cc1,,-7.48%
COc1cc(C(=O)N(CCCN(C)C)c2nc3c(OC)cccc3s2)cc(OC)c1OC,,19.6%
CCCCS(=O)(=O)c1oc(-c2cccs2)nc1S(=O)(=O)c1ccccc1,2.07 µM (active),
Cc1ccc(C(=O)CC2(O)C(=O)N(Cc3ccccc3)c3ccccc32)c(C)c1 (stereo unspecified),,-24%
COc1cc(CNc2ccc3c(c2)ncn3C(C)C)cc(OC)c1OC,,-25.9%
O=C(Nc1ccccc1)N(Cc1cccc(Cl)c1)c1ccccn1,,14.8%
Cc1ccccc1S(=O)Cc1ccc(C(=O)N2CCN(c3cccc(C)c3C)CC2)o1 (stereo unspecified),6.56 µM (active),
